This is an account of results in PubChem BioAssay (NCI).

The structures appear in SMILES notation. Compounds without any hit were thinned out: in the full panel of roughly 83,000, 20% have a hit.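 48-hour exposure, single concentration, 96-well plates; percent growth endpoint where 0 means no net growth. Active: below 10.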 Values without a mark were called inactive. Calls of active or inactive are those of the source.

What all share (experiment): NCI-60 one-dose screen, 48 h (100 = growth as untreated, 0 = no growth, -100 = all killed)
Conditions in all cases: 10 µM

Assay [1] has as its system HT29 colon.
The test system of assay [2] is SNB-75 CNS.
For assay [3], the system named is SNB-19 CNS.
The subject of assay [4] is U251 CNS.
The test system of assay [5] is PC-3 prostate.
The subject of assay [6] is SK-MEL-5 melanoma.
The subject of assay [7] is UACC-62 melanoma.
In assay [8] the test system is LOX IMVI melanoma.
Assay [9] has as its system SK-MEL-2 melanoma.
The test system of assay [10] is EKVX NSCLC.
The subject of assay [11] is SN12C renal.
In assay [12] the test system is UO-31 renal.
The test system of assay [13] is TK-10 renal.
Assay [14] relates to ACHN renal.
The subject of assay [15] is CAKI-1 renal.
The subject of assay [16] is A498 renal.
The subject of assay [17] is CCRF-CEM leukemia.
Assay [18] concerns MOLT-4 leukemia.
For assay [19], the system named is SR leukemia.
Assay [20] relates to SK-MEL-28 melanoma.

`CCCC1(CC(=O)O)OCCc2c1[nH]c1ccccc21` (configuration not stated): the growth is 110% in assay [1]; 65.8% in assay [2]; 128% in assay [3]; 108% in assay [4]; 91.7% in assay [5]; 100% in [6]. In addition, the growth is 93.2% in [7]; 108% in assay [8]; 114% in [9]; 120% in assay [10]; 98% in assay [11]; 86.4% in assay [12]. The growth in assay [13] is 113%; in assay [14], 111%; in [15], 91%; in assay [16], 106%; in assay [17] it was 94.1%; in assay [18], 87.3%. Moreover, the growth in assay [19] is 84%.
For the molecule `COc1ccc(N2C(=O)C3c4[nH]c5ccc(OCc6ccccc6)cc5c4C4CCC(C(C)C)CC4C3C2=O)cc1` (configuration not stated), the growth in [1] was 89.3%; in assay [2], 31.3%; in assay [3] it was 104%; in [4] it was 18.8%; in assay [5] it was 88.3%; in assay [6] it was 99.5%. The growth in assay [7] is 94.2%; in [8], 90.1%; in assay [9], 101%; in assay [10] it was 115%; in assay [11], 103%; in [12], 91.7%. Moreover, the growth in [13] is 116%; in assay [14] it was 3.44% (active); in assay [15], 94%; in assay [16], 105%; in [17], 71.9%; in [18], 30.8%. In addition, the growth in assay [19] was 64.6%.
In the case of `O=C(Nc1cccc(-n2cc(-c3ccncc3)c(-c3ccc(O)c(Cl)c3)n2)c1)c1cc(C(F)(F)F)cc(C(F)(F)F)c1`, the growth is 48.2% in assay [1]; 59.4% in assay [2]; 88.4% in [3]; 33.1% in [4]; 24.2% in assay [5]; 56.4% in assay [6]. The growth in [7] is 72.4%; in [8] it was 37.1%; in assay [20], 70.8%; in assay [11] it was 63.6%; in assay [12], 47.8%; in [13], 62%. Also, the growth in assay [14] is 44.8%; in assay [15], 30.7%; in assay [16] it was 57.2%; in assay [17], 29.5%; in [18], 34.4%; in assay [19], 39.1%.
For the molecule `C=C(NC(=O)C(=C)NC(=O)c1csc(C2=NC3c4csc(n4)C4NC(=O)c5csc(n5)C(C(C)(O)C(C)O)NC(=O)C5CSC(=N5)/C(=C/C)NC(=O)C(C(C)O)NC(=O)c5csc(n5)C3(CC2)NC(=O)C(C)NC(=O)C(=C)NC(=O)C(=C)NC(=O)C(C(C)C)NC2C=Cc3c(C(C)O)cc(nc3C2O)C(=O)OC4C)n1)C(N)=O` (configuration not stated), the growth was -2.13% (active) in assay [1]; -10.9% (active) in assay [2]; 16.8% in assay [3]; -46% (active) in [4]; 9.64% (active) in assay [5]; -56.2% (active) in assay [6]. Besides, the growth in [7] is 5.94% (active); in assay [8] it was -52.7% (active); in assay [9], -17.7% (active); in [10] it was 42.2%; in [11], 30.4%; in assay [12], -42.2% (active). Besides, the growth in [13] was -9.31% (active); in assay [14] it was -26.8% (active); in assay [15], 15.8%; in assay [16], -30.3% (active); in assay [17], -31.7% (active); in assay [18], -15% (active). Also, the growth in assay [19] is 5.93% (active).
Regarding `O=C(N/N=C/c1cc2ccccc2c2ccccc12)c1cc(O)c(O)c(O)c1`, the growth in assay [1] is 94.8%; in [2], 56.4%; in [3], 50.6%; in assay [4] it was 20.3%; in assay [5], 52.3%; in assay [6], 52.9%. In addition, the growth in [7] is 41.5%; in assay [8], 47.2%; in [20], 55.6%; in assay [11], 69.8%; in assay [12], 39.2%; in [13], 69.2%. The growth in [14] was 47.2%; in assay [15] it was 43.7%; in assay [16], 106%; in [17], 11.3%; in [18], 35.6%; in assay [19], 9.56% (active).
As for `CCCCCCN1CCN(Cc2ccc(N(CC)CC)cc2)C(=O)C1=O`, the growth in assay [1] is 2.25% (active); in assay [2] it was 14%; in [3], 74.4%; in [4] it was 17.1%; in assay [5], 13.5%; in assay [6], 21.4%. The growth in [7] is 45%; in assay [8], 45.2%; in assay [20], 49.9%; in assay [11] it was 50.8%; in [12], 34.8%; in assay [13], 25.4%. Also, the growth in assay [14] was 52.4%; in assay [15], 41.6%; in assay [16], -4.48% (active); in [17], 9.18% (active); in assay [18] it was 19.1%; in [19] it was 3.37% (active).
On to `COc1ccc(Oc2nc(NC3CCCC3)nc(Sc3ccc(OC)cc3)n2)cc1`, for which the growth in [1] was 43.7%; in [2], 75.3%; in assay [3], 90.9%; in assay [4] it was 44.4%; in assay [5], 43%; in [6] it was 45.7%. Moreover, the growth in assay [7] is 71.1%; in assay [8], 72.6%; in assay [20], 86%; in assay [11], 78.9%; in assay [12], 57.5%; in assay [13] it was 109%. Also, the growth is 79.5% in assay [14]; 49.3% in [15]; 65.5% in assay [16]; 53.2% in assay [17]; 40.2% in assay [18]; 45.7% in assay [19].
Regarding `CC1=C(N2CCOCC2)C(N2CCOCC2)=C(C)C(=O)C1=O`, the growth was 111% in assay [1]; 97.4% in assay [2]; 103% in assay [3]; 101% in [4]; 104% in assay [5]; 99.2% in assay [6]. Also, the growth in [7] is 109%; in assay [8], 101%; in [20], 106%; in [11] it was 110%; in [12] it was 83.6%; in assay [13], 99%. In addition, the growth was 101% in assay [14]; 101% in assay [15]; 88.6% in assay [16]; 102% in assay [17]; 92.7% in [18]; 97.4% in [19].
